Compound activity deposited in PubChem by SRMLSC.
MK inhibit: inhibitors of Streptococcus pneumoniae mevalonate kinase. inhibition, % at 10 µM. 0.48% of 65,000 active. purified MK, PK/LDH-coupled NADH absorbance 340 nm;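 active = ranked among the strongest by inhibition in the single 10 µM screen, a fixed top-ranked set picked for dose follow-up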
Abs 340nm: absorbance at 340 nm. compound absorbance at 340 nm, fold over control. fold change at 10 µM. 65,000 tested, under 10 active;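 active = at 10 µM dose, initial 340 nm absorbance at least 2 fold that of control wells; inactive = change under 2 fold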;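 note: initial absorbance extrapolated from kinetic A340 decline of NADH oxidation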
Spn PMK inh: S. pneumoniae PMK inhibition; purified PMK, PK/LDH-coupled NADH absorbance 340 nm; inhibition, % at 10 µM; 0.49% of 65,000 active; AID 539;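 active = top-ranked compounds by inhibition in the single 10 µM screen, taking a fixed number of the strongest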;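 note: 0% = full reaction with DMSO carrier and 100% = background rate without enzyme reaction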
DPM-DC inhibit: inhibitors of Streptococcus pneumoniae diphosphomevalonate decarboxylase; 0.49% of 65,000 active; purified DPM-DC, PK/LDH coupled NADH fluorescence; calls only at 10 µM; AID 556;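 active = the 320 compounds with the highest percent inhibition in the single-dose primary screen, excluding strongly autofluorescent ones, cut at about 32% in these data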;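 note: kinetic rate of NADH fluorescence loss reporting ADP formed by the decarboxylase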
NADH enzymes: blocks coupling enzymes of NAD/NADH assays; 0.02% of 65,000 active; IC50, µM (series often up to 10 µM), for inactives: top-dose inhibition; coupled PK/LDH NADH assays, four targets;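 active = single-dose screening hits from any of four coupled enzyme assays that gave an IC50 when retested across doses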;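 note: the DPM-DC format reads NADH fluorescence rather than 340 nm absorbance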
Fluor 339 460: intrinsic fluorescence of library compounds, ex339/em460 – biochemical, MLSMR library, data from DPM-DC assay, artefact control, profiling panel; compound autofluorescence, ex339/em460 nm, NADH buffer; stronger effect = higher value; 1 = no-compound wells, NADH background; fluorescence fold increase at 10 µM; 5.5% of 65,000 active; AID 709;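 active = at 10 µM, mean starting fluorescence two-fold or more over control wells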;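 note: signal is the first read of a kinetic run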
An asterisk follows results filed as active; i = inactive; . = no result shown; + = active, no number. Shown are actives, neighbours in structure and some others; about 6.3% of the full set was active somewhere.

SMILES	MK inhibit	Abs 340nm	Spn PMK inh	DPM-DC inhibit	NADH enzymes	Fluor 339 460
CCCCNC(=O)c1c(N)n(/N=C/c2cccnc2)c2nc3ccccc3nc12	11	1.1	2	i	6%	1.2
COc1ccccc1OCc1nc2c3c(-c4ccccc4)c(-c4ccccc4)oc3ncn2n1	2	1.2	1	.	2%	3.2*
Cn1c(=O)n(C)c2cc(/C=N/n3cnnc3)ccc21	5	1.2	11	i	10%	2.8*
Clc1ccc(Cn2cccc2C2=NCCO2)cc1	0	0.99	18	i	6%	1.1
Cn1c(Cn2c(=O)sc3ccccc32)nnc1SCC(=O)NCc1ccccc1Cl	6	1	10	i	5%	1.1
CC1=CC(C)(C)Nc2cc(C)c(C)cc21	10	1	8	i	7%	2.7*
Cc1ccccc1-c1nc2cc(N)ccc2o1	9	1	11	+	18%	3.1*
CCOC(=O)c1sc(NC(=O)c2ccc(CC)s2)nc1C	0	1.1	3	.	2%	3.3*
COc1ccc(CCNC(=O)CSc2nc(-c3ccco3)cc(C(F)(F)F)n2)cc1OC	4	1.1	4	i	3%	1.1
C=CCOC(=O)COc1ccc2c(C)c(CC)c(=O)oc2c1	11	1.1	7	.	9%	3.9*
O=C(Nn1cnnc1)c1cc2cc(Br)ccc2oc1=O	9	1.1	9	i	9%	1.2
c1cc2c3c(cccc3c1)NC1(CCCCCC1)N2	11	1.1	7	.	9%	3.8*
CCOC(=O)c1cc2c(=O)n3ccccc3nc2n(Cc2ccccc2)c1=N	3	0.98	20	.	4%	2.5*
Cc1ccc(-c2noc(CCC(=O)NCCN3CCc4ccccc4C3)n2)cc1	0	1	25*	i	8%	1.1
O=c1oc2c(CN3CCCCCC3)c(O)ccc2cc1-c1nc2ccccc2[nH]1	0	1.1	5	.	3%	4.7*
CCOC(=O)C1=C(C)NC(C)=C(C(=O)OC)C1c1cccc(Cl)c1Cl (configuration not stated)	7	0.99	6	i	3%	1.4
O=C(NCc1cccnc1)c1cnn2ccccc12	5	1.1	4	i	3%	1.2
O=S(=O)(Nc1ccc(-c2nc3cccnc3s2)cc1)c1cccs1	5	1.3	14	.	10%	2.1*
CC1CC(C)CN(CC(C)(C)NS(=O)(=O)c2ccccc2)C1 (configuration not stated)	25	1	5	i	10%	1.1
CN1CCc2c(sc3ncn4nc(-c5ccccc5O)nc4c23)C1	0	1.1	5	i	3%	1.4
O=C(Cn1cnc2ccccc21)NCc1ccccc1	10	0.99	4	i	7%	1.1
COC(=O)C1=C(C)NC2=C(C(=O)CCC2)C1c1cccs1 (configuration not stated)	3	1.1	4	i	7%	1.6
Cc1cc(N2CCOCC2)nc2ccc(NC(=O)CCC(=O)N3CCCC(C)C3)cc12 (configuration not stated)	7	1.1	6	.	7%	4.8*
CCOC(=O)c1[nH]c2cc(OC)c(OC)cc2c1NC(=O)C(C)N1CCN(Cc2ccccc2)CC1 (configuration not stated)	2	1	13	.	4%	2.5*
Cc1ccccc1Cn1nc(C)c(NC(=O)c2noc3c2CCc2ccccc2-3)c1C	1	0.98	0	i	0%	1.1
SMILES	MK inhibit	Abs 340nm	Spn PMK inh	DPM-DC inhibit	NADH enzymes	Fluor 339 460
O=C(Nc1cccc(Cl)c1)c1cnn2cccnc12	13	1.1	5	i	7%	1.1
CC(NC(=O)Nc1ccccc1O)(C(F)(F)F)C(F)(F)F	5	1	3	i	3%	2.6*
COc1ccc(-c2nc3ccccc3c(=O)n2CCCN2CCOCC2)cc1	4	1	8	i	4%	1.1
Cc1ccc(CNc2nc3ccccc3n3nnnc23)cc1	0	1.1	9	i	10%	2.4*
Cc1cccn2c(=O)c3cc(C(=O)NCC4CCCO4)n(C)c3nc12 (configuration not stated)	7	1.1	11	.	9%	5*
Cc1nc2nc3c(cn2n1)C(=O)CC(C)(C)C3	0	1	2	i	1%	1.2
CCC(=O)c1ccc(OCC(=O)Nc2nn3cnnc3s2)cc1	0	1	13	i	4%	1.1
CCOc1cccc(N2C(=O)CC(n3cnc4ccccc43)C2=O)c1 (configuration not stated)	5	1	6	i	4%	1.1
Cc1c(C(=O)Nc2ccc(C(=O)O)cc2)cnn1C	10	1	10	i	7%	1.1
O=C(O)c1ccccc1C(=O)NCc1ccccc1	11	1.1	0	i	4%	0.94
Nc1c(C(=O)Nc2ccccc2)sc2nc(-c3ccco3)ccc12	7	1.1	6	.	7%	3.7*
O=C(Nc1ccc(N2CCN(C(=O)c3ccccc3)CC2)cc1)c1cc2ccccc2o1	0	1.1	6	i	2%	2.4*
Cc1ccc2[nH]c3c(=O)n(CCCN4CCN(C)CC4)cnc3c2c1	10	0.99	12	i	8%	2.1*
Cc1nc2ccc(C(=O)N3CCN(c4ccccn4)CC3)cc2s1	0	1.1	0	i	0%	1.1
COc1ccc(C(=O)N2CCN(Cc3ccccc3C)CC2)cc1OC	12	1	11	i	10%	1.1
CCOC(=O)c1ccccc1NC1OC(=O)c2ccccc21 (configuration not stated)	0	1	16	.	8%	3.6*
COc1ccc(CNc2oc(COc3ccccc3)nc2C#N)cc1	5	1	16	i	7%	0.96
Clc1ccc(N2CCN(c3ncnc4c3oc3ccccc34)CC2)cc1	5	1.1	9	.	7%	3.7*
Cc1cc(C)n2ncc(C(=O)NCc3cccnc3)c2n1	9	1	8	i	7%	3.6*
Cc1cccc(C)c1NC(=O)C1(NC(=O)C2CCCN2C(=O)OC(C)(C)C)CCCCC1 (configuration not stated)	6	0.98	2	i	3%	1.1
Cn1nnc2cc(NC(=O)N3CC4(C)CC3CC(C)(C)C4)ccc21 (configuration not stated)	5	1.1	2	i	5%	1.3
COc1ccccc1-n1c(=O)[nH]c2c(C(N)=O)nc(-c3cccnc3)nc21	2	1	8	.	3%	2.5*
O=S(=O)(CCc1ccccc1)N1CCOCC1	4	1	14	i	7%	1
CCn1c(=O)cc(NC2=NCC(C)CN2c2cccc(Cl)c2)n(C)c1=O (configuration not stated)	4	1.1	9	i	4%	1.1
Cc1noc(C)c1COC(=O)COc1ccc2c(C)cc(=O)oc2c1	0	1.1	0	i	4%	1.6
